Most compounds without a hit are left out; they make up all but 4% or so of the library.
Rv3671c inh: Rv3671c serine protease inhibitors, primary screen, biochemical, fluorescence polarization, M. tuberculosis H37Rv; P9WHR9; inhibition, % at 5.96 µM; actives 0.048% (n = 320,000); AID 2606, 2010; in the data active = inhibition above about 38%;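 note: extracellular domain of Rv3671c used as enzyme; 0% = enzyme with DMSO and 100% = no enzyme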
Mtb UGM inh: M. tuberculosis UGM enzyme inhibitors, primary screen, biochemical, fluorescence polarization, single point; UDP-galactopyranose mutase (Mycobacterium tuberculosis (strain ATCC 25618 / H37Rv)), …; purified UGM, fluorescence polarization probe displacement; inhibition, % at 10 µM; actives 0.06% (n = 320,000); AID 504406, 2011; in the data active = inhibition above about 10%, passing the limit was not always enough
Mtb betalactam: beta-lactam sensitization of Mtb H37Rv, H37Rv; actives 0.27% (n = 330,000); inhibition, % at 25 µM; M. tuberculosis H37Rv growth with meropenem, percent inhibition; AID 434955, 2010; call rule not given here;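 note: growth measured after seven days incubation then overnight dye step; 0% = bacteria only wells and 100% = bacteria with antibiotic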
RecA splice inh: Mtb RecA intein splicing inhibitors, primary screen, biochemical, fluorescence, HTS; Protein RecA (Mycobacterium tuberculosis (strain ATCC 25618 / H37Rv)), P9WHJ3; cell-free RecA intein splicing; inhibition, % (concentration not given with the values); actives 0.75% (n = 290,000); AID 2221, 2009; in the data active = inhibition above about 30%;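 note: 0% = vehicle wells and 100% = reference inhibitor control wells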
FBA Mtb inh: Mtb FBA enzyme inhibitors, primary screen, biochemical, fluorescence, strain H37Rv; inhibition, % at 1 µM; AID 588726, 2011; Fructose-bisphosphate aldolase (Mycobacterium tuberculosis (strain ATCC 25618 / H37Rv)), …; purified M. tuberculosis FBA, fluorescence read-out; actives 2.3% (n = 360,000); in the data active = inhibition above about 27%;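 note: 0% = vehicle and 100% = reference inhibitor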
Target sequence (P9WQA3 whole entry, looked up): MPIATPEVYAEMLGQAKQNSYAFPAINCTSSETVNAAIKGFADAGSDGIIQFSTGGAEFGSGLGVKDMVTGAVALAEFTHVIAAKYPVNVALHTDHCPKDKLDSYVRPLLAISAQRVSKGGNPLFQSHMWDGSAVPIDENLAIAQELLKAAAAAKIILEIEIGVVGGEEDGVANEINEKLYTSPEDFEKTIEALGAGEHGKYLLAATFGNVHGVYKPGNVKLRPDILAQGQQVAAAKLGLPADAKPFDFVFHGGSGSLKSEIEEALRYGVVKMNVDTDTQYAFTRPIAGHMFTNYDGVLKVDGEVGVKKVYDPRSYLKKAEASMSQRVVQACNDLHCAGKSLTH
GDH-TPI inh: GDH-TPI coupling enzyme inhibitors, primary screen, artefact control for M. tuberculosis FBA inhibitor project, biochemical, absorbance, full deck; AID 588335, 2011; actives 1.2% (n = 360,000); inhibition, % at 4.8 µM; GDH-TPI coupled enzyme counterscreen, NADH absorbance; in the data active = inhibition above about 30%;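 note: 0% = DMSO wells and 100% = wells lacking the enzyme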
The depositor's hits bear a star; · = no result given; + = active, no number.

SMILES	Rv3671c inh	Mtb UGM inh	Mtb betalactam	RecA splice inh	FBA Mtb inh	GDH-TPI inh
CN(CCc1ccccc1)C(=O)c1[nH]c(C(F)(F)F)nc1-c1ccccc1	·	·	·	·	1	·
COc1cc(NC(=O)COc2ccc([N+](=O)[O-])cc2)ccc1NC(=O)c1ccco1	·	·	·	·	-3	12
CCOC(=O)Nc1nc(-c2ccc(F)cc2F)cs1	-7	0	2	3	-4	-3
CCc1ccc(NC(=O)NCC2CCN(c3ccc(OC)cc3)C2)cc1 (stereo not drawn)	0	-1	1	-2	1	9
O=C(O)c1ccc2nc(CO)[nH]c2c1	0	1	-10	1	-4	-13
N#Cc1nc(-c2ccc(F)cc2)oc1N1CCCC1	-1	-3	-12	4	113*	26
Cc1cc(N2C(=O)C3C4CC(c5ccccc5)C(C4)C3C2=O)no1 (stereo not drawn)	-1	1	-3	-1	2	0
O=C(CCCN1C(=O)S/C(=C/C=C/c2ccccc2)C1=O)Nc1ccc(C(=O)O)cc1	-31	2	0	20	4	21
CC(=O)N1CCN(CCN=Cc2c(O)n(-c3ccc(C)cc3)c(=S)[nH]c2=O)CC1	-5	0	-5	1	-3	37*
Cc1[nH]n(-c2ccccc2)c(=O)c1/C=N/O	-13	0	11	8	-2	8
Cc1ccc(-n2nc(C)c3c2OC(N)=C(C#N)C3c2ccoc2)cc1 (stereo not drawn)	-3	-3	3	71*	2	0
O=C1N=C(N2CCN(c3ccccc3)CC2)S/C1=C/c1ccco1	0	0	5	4	-1	34*
O=C(CSc1nc2ccccc2c(=O)[nH]1)Nc1ccc([N+](=O)[O-])cc1	-3	2	-7	·	4	38*
COc1ccc(/C=N/Nc2cc(C)nc(N3CCOCC3)n2)c(OC)c1	6	0	-6	-1	-3	48*
N#C/C(=C\c1ccc(F)cc1)C(=O)Nc1ccccn1	2	1	-7	-13	25	12
O=C(CCNC(=O)c1ccccc1Cl)Nc1ccc2c(c1)OCO2	-2	3	0	-2	2	-4
CC(=O)Nc1ccc(S(=O)(=O)NC(C)C(=O)NCC(c2ccco2)N(C)C)cc1 (stereo not drawn)	·	·	·	·	4	-1
Cc1ccc(/C=N/NC(=O)c2ccc(NC(=O)c3ccccc3Cl)cc2)o1	-1	-1	4	·	-6	49*
CC1CCC(=O)N(CCC#N)CC1 (stereo not drawn)	-3	1	-9	-1	1	-3
COc1ccc(OC)c(NC(=S)NCCN2CCOCC2)c1	-10	1	0	-2	-1	0
Cc1ccc(CNc2nc(N)c([N+](=O)[O-])c(NCCO)n2)cc1	1	-2	-3	1	-3	52*
CC(=O)c1ccc(N2CCCCCC2)c(F)c1	-12	1	9	1	-6	34*
Cc1nc(N)sc1C(=O)N/N=C/c1c[nH]c2ccccc12	-4	0	18	-3	-2	56*
O=C1C(=Cc2ccccc2O)SC(=S)N1CCCN1CCOCC1	·	·	·	·	2	10
O=C(N/N=C\c1ccc(O)c([N+](=O)[O-])c1)c1ccccc1-n1cccc1	-9	1	0	-2	-12	46*
O=C(O)c1ccc2c(c1)N(Cc1ccccc1)C(=O)c1ccccc1S2	-3	2	-4	0	-1	2
Cc1ccsc1/C=C(\CC(=O)O)c1nc2ccccc2o1	-1	0	4	0	3	44*
Cc1cc(=O)oc2c3c(cc(OCC(=O)N[C@@H](C)C(=O)O)c12)OC(C)(C)CC3	·	3	-6	-1	+	21
CC(=O)/C(=C(/O)c1ccccc1)c1nc2ccccc2[nH]1	4	-4	1	·	1	9
O=C(NCc1ccccn1)c1cc2c(ccc3ccccc32)oc1=O	-5	-1	-5	-272	172*	17

Compound activity as filed in PubChem BioAssay.
